Screening results as filed in PubChem BioAssay.
NPSR antagonist: neuropeptide S receptor (human) antagonism, cAMP. Q6W5P4. CHO-NPSR cells, cAMP TR-FRET, antagonist mode. Potency, µM (highest dose often 38.3 µM), for inactives: at the top dose activity change, negative = inhibition, actives largely listed as inhibitors. 1% of 220,000 active; also: potency is read from the fitted curve at half-maximal effect; nearly all actives have a fitted effect of over 50% in size
FBPA coupling cs: inhibits coupling enzyme system, counter-screen for aldolase hits; activity change, negative = inhibition, % at 58.2 µM, hits read low; 0.67% of 290,000 active; coupling enzyme system counterscreen, AmpLite Red fluorescence; in the data active = activity change below about -30%
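Final compound at 57.5 uM, incubated 10 min at RT with coupling enzyme reagent (glyceraldehyde-3-phosphate), then 20 min with substrate and AmpLite Red detection. Fluorescence read at 525/598 nm; tests interference with the coupling assay, not aldolase inhibition.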
Sfp PPTase inh: blocks B. subtilis Sfp PPTase activity; Biochemical Sfp PPTase activity, qHTS; Potency, µM, for the others: largest response in the series, negative = inhibition, actives largely listed as inhibitors; 3.5% of 310,000 active; AID 1490;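 also: the enzyme is Sfp with the accession as filed and its product quenches rhodamine fluorescence; potency is read from the fitted curve at half-maximal effect; 0% = enzyme reaction without inhibitor and -100% = no enzyme wells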
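Compounds were incubated with enzyme (final 15 nM) for 15 min at room temperature before substrate addition started the reaction. Fluorescence at 525 nm excitation, 598 nm emission was recorded immediately and after 30 minutes.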
ALDH1A1 inh: blocks purified human ALDH1A1 activity; Purified ALDH1A1, NADH fluorescence, propionaldehyde substrate; Potency, µM (highest dose often 75.3 µM), for the others: top-dose activity, negative = inhibition, most hits filed as inhibitors; 7.3% of 220,000 active; AID 1030; active = well fitted inhibition curve with a large enough effect, not every such curve was filed as active; inconclusive = small, poorly fitted or top-dose-only effect, or another doubt; inactive = no such curve, though single readings can be large or run the other way;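 also: potency is read from the fitted curve at half-maximal effect; plate controls were no enzyme wells and a reference inhibitor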
Target sequence (P00352 whole entry, looked up): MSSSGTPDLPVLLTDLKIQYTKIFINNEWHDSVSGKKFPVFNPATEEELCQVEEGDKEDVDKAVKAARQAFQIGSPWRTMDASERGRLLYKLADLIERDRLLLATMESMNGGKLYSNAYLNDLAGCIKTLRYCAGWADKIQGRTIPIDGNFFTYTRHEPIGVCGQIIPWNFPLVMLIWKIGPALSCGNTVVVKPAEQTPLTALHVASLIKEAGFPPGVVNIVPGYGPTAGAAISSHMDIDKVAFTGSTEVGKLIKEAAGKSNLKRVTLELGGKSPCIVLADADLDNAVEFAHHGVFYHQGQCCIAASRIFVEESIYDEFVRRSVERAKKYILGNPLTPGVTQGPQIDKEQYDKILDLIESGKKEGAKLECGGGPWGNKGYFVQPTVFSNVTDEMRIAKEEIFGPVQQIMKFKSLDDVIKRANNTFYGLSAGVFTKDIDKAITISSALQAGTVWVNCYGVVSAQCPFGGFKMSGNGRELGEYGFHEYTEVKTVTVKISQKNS
JMJD2E inh: JMJD2E (human) inhibition. B2RXH2. JMJD2E catalytic domain, FDH-coupled NADH fluorescence (FDH is formaldehyde dehydrogenase). Potency, µM (highest dose often 57.1 µM), inactives show top-dose activity change, negative = inhibition, actives largely listed as inhibitors. 1.6% of 230,000 active. AID 2147; active = well fitted inhibition curve with a large enough effect, not every such curve was filed as active; inconclusive = small, poorly fitted or top-dose-only effect, or another doubt; inactive = no such curve, though single readings can be large or run the other way;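 also: potency is read from the fitted curve at half-maximal effect; 0% = wells with enzyme and -100% = buffer wells without enzyme; nearly all actives have a fitted effect of over 50% in size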
GoLoco inh red: blocks human Gai1 binding to RGS12 GoLoco peptide, red readout. AID 880. Potency, µM (top dose mostly 61.6 µM), for the others: top-dose activity, negative = inhibition, usual class: inhibitors. Gai1:RGS12 GoLoco peptide FP, rhodamine, 10 min. 0.44% of 230,000 active. P63096; active = well fitted inhibition curve with a large enough effect, not every such curve was filed as active; inactive = no such curve, though single readings can be large or run the other way; also: potency is read from the fitted curve at half-maximal effect; nearly all actives have a fitted effect of over 30% in size
* marks the source's active call; other numbers are inactive results; ? = inconclusive; nt = not tested or not shown; [ ] = another dose, or the depositor's remark. Only some compounds are listed: those with a hit (about 8.5% of all), similar ones and a draw of the others. Unless noted, calls follow the shape of the dose curve; as a rule, active = well fitted curve in the direction sought with a large enough effect; inconclusive = small, poorly fitted or top-dose-only effect, or another doubt; inactive = no such curve, though single readings can be large; an effect the other way counts as inactive or inconclusive. Unless noted, % is scaled to controls: 0 for no effect and ±100 for the full control effect.

SMILES | NPSR antagonist | FBPA coupling cs | Sfp PPTase inh | ALDH1A1 inh | JMJD2E inh | GoLoco inh red
O=C(NC1CCS(=O)(=O)C1)c1ccc(S(=O)(=O)N2CCCC2)cc1 (configuration not stated) | nt | 3 | 6% | nt | nt | nt
COc1ccc(NC(=O)COC(=O)Cc2c[nH]c3ccccc23)cc1OC | 1% | -1 | 5% | 1% | 17% | 7%
Cc1cc(-c2csc(NC(=O)c3ccccc3C(F)(F)F)n2)c(C)n1Cc1ccccc1 | ? | 1 | 2% | 1% | -25% | nt
CCCCCCN(C(=O)CCCCCN1C(=O)NC(C2CC2)C(C(=O)OCc2ccccc2)=C1C)C(C(=O)NCCCC)c1ccc(OCC(=O)OC)c(C(=O)OC)c1 (configuration not stated) | nt | -1 | 10% | 13µM* | 5% | 15%
Cc1ccn(CC(=O)N/N=C/c2cc([N+](=O)[O-])ccc2O)n1 | 10% | 5 | 6% | 2% | 13µM* | 4%
O=C1C2CCCN2C(c2ccccc2)N1c1cccc(Cl)c1 (configuration not stated) | -7%[46.1 µM] | 2 | 0% | 3% | 7% | 3%
COC(=O)Cc1[nH]c(=S)[nH]c1C(=O)OC | -4% | 2 | 56µM* | nt | 3% | -2%
COc1ccc(N=C2S/C(=C\c3ccc(N4CCOCC4)o3)C(=O)N2CCc2c[nH]c3ccccc23)cc1 | ? | -1 | 4µM* | 8.9µM* | -9% | 219%
O=C1NC(c2ccccn2)Nc2sc3c(c21)CCC3 (configuration not stated) | ? | -16 | 32µM* | ? | ? | 2%
O=C1C2C3C=CC(C4CC34)C2C(=O)N1/N=C/c1ccc(-c2ccc(F)cc2[N+](=O)[O-])o1 (configuration not stated) | ? | -9 | -24% | ? | -5% | -6%
Cc1ncc([N+](=O)[O-])n1CC(=O)Nc1ccc(F)c(Cl)c1 | nt | -1 | 2% | nt | nt | nt
CCN(C(=O)c1ccco1)c1nnc(-c2ccc(OC)cc2)s1 | ? | -8 | -2% | ? | ? | 5%
N#CCc1nc2ccc(S(=O)(=O)N3CCOCC3)cc2s1 | ? | 1 | -2% | nt | 4% | 92%
CCN(CC)CCNC(CC(=O)Nc1ccc(Cl)cc1Cl)C(=O)O (configuration not stated) | -8%[46.1 µM] | 1 | -7% | 7.1µM* | 1% | 1%
O=C(O)CCC(=O)NNc1nc(-c2ccccc2)c2cc(Cl)ccc2n1 | nt | 7 | 0% | nt | nt | nt
CCOC(=O)c1c(C)oc2c1c(C=NCCO)c(O)c1ccccc12 | -13% | -65* | 50µM* | ? | 2% | -13%
COC(=O)C1=C(C)N(Cc2ccccc2)C(=NCc2ccc(OC)cc2)N[C@H]1c1cccc(F)c1 | nt | -3 | -7% | nt | nt | nt
CC1=NNC(=O)/C1=C\c1cn(-c2ccccc2)nc1-c1ccc(F)cc1 | -53% | -6 | 9% | ? | ? | 5%
O/N=C1\CCCc2c1nc(-c1ccccc1F)n2O | 15% | 1 | ? | nt | ? | -2%
CN(C)S(=O)(=O)c1ccc(Cl)c(NC(=O)COC(=O)CNC(=O)c2ccco2)c1 | -3% | -2 | 16% | ? | 2% | 12%
CCc1nc2c(sc3nc4c(cc32)COC(C)(C)C4)c(=O)n1CCN(CC)CC | 20% | 3 | 11% | 10µM* | -22% | 11%
COc1ccc(Cl)cc1NC(=O)CSc1nnc(CNC(=O)c2ccco2)o1 | 7% | -1 | 20% | -3% | -1% | -4%
O=C(CCCN1C(=O)/C(=C\c2ccco2)SC1=S)Nc1ccc2ccccc2c1 | -14%[46.1 µM] | -9 | ? | ? | -3% | 46%
Cc1csc(SCC(=O)Nc2cccc(S(=O)(=O)N3CCCC3)c2)n1 | -3%[46.1 µM] | 1 | 16% | 25µM* | 2% | 5%
CNc1n[nH]c(=S)s1 | 7% | -2 | 35µM* | nt | -18% | -10%
C=CC(=O)CC | nt | nt | nt | 2µM* | nt | -5%
O=C(NCc1ccco1)c1scc2c1OCCO2 | -12%[46.1 µM] | 3 | -3% | 22µM* | 6% | -8%
COc1ccc(C(=O)NCc2nnc(SCC(=O)NCc3ccc(F)cc3)o2)cc1 | -8%[46.1 µM] | 2 | -10% | ? | -4% | 2%
CCc1c(C)nc2ncnn2c1N1CCCC(C(=O)NCc2ccc3c(c2)OCO3)C1 (configuration not stated) | -15%[46.1 µM] | 4 | 21% | -6% | 3% | -7%
Cc1ccc(CCNC(=O)c2sc3nc4n(c(=O)c3c2C)CCC4)cc1 | nt | -1 | 11% | nt | nt | nt
